Compound activity: PubChem BioAssay, several laboratories
Compounds with a hit are over-represented: about 2% of the library has one in this group of screens.
Kir21 block: blocks the mouse Kir2.1 inward-rectifier potassium channel; HEK293-Kir2.1, FluxOR thallium flux fluorescence; stronger effect = lower value; AID 1672; B-score at 10 µM; 310,000 compounds, 0.85% hits;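 active = fluorescence ratio B-score at or below minus 3 SD of library scores, with starting-brightness B-score within 2 SD, cut at about -4.2 in these data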;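 note: channel flux triggered by added potassium and thallium sulfate stimulus; B-score of peak minus minimum fluorescence over baseline after thallium stimulus; more negative B-score means stronger Kir2.1 block with less thallium influx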
Target sequence (P35561 whole entry, looked up): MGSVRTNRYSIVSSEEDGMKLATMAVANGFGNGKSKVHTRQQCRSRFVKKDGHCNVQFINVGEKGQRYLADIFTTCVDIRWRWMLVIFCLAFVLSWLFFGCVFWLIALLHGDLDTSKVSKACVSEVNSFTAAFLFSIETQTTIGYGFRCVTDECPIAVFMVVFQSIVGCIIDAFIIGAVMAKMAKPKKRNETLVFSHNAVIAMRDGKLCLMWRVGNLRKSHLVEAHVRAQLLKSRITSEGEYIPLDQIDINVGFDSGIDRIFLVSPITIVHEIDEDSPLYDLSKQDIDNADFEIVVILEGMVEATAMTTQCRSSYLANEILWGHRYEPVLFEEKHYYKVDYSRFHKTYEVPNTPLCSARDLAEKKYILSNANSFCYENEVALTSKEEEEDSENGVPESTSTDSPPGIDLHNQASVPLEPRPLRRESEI
H9c2 TAG inh: inhibitors of triacylglycerol accumulation | inhibition, % at 12.5 µM | 230,000 compounds, 0.66% hits | H9c2 cells, Nile Red lipid (TAG) fluorescence; cells loaded with 200 µM oleic acid | AID 651582;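 active = pattern-corrected inhibition of lipid staining of at least 50% with the nuclear-stain viability signal not falling by more than 50%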;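 note: 0% = DMSO wells and 100% = triacsin C control wells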
CHT PAM: human CHT allosteric activation; B-score at 10 µM; CHT-expressing cells, membrane potential dye, choline EC20; stronger effect = higher value; LV-AA mutant CHT in HEK293 cells; Q9GZV3; 310,000 compounds, 0.49% hits;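 active = initial fluorescence not abnormally high and integrated response B-score, plate-corrected, over 3 SD above library mean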
CHT inh: inhibits the human high affinity choline transporter; CHT-expressing cells, membrane potential dye, choline response; stronger effect = lower value; B-score at 10 µM; 310,000 compounds, 0.86% hits; AID 488975;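 active = B-score over 3 SD under the library average, and starting fluorescence ratio not unusually high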;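 note: choline stimulus applied at its EC90 after an EC20 pre-addition; B-score computed on integrated fluorescence ratio after choline addition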
CHT activ conf: confirmation of human choline transporter (CHT) activators | activation, % at 10 µM | shares compounds with CHT PAM | CHT-expressing cells, membrane potential dye fluorescence (FDSS); % of choline EC20–EC90 response window; HEK293 expressing CHT LV-AA mutant; choline added at its EC20 | 2,500 compounds, 91% hits | AID 504833;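 active = primary screen active, with duplicate mean activation above negative control mean plus 3 SD, cut at about 11% in these data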
HEK293 MP dye: CHT activator counter-screen hit in parental HEK293 cells; 2,500 compounds, 62% hits; ratio readout change at 10 µM, hits read low; membrane potential dye fluorescence (FDSS); measured after EC20 choline addition; shares compounds with CHT PAM; AID 623908;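 active = duplicate-averaged ratio beyond 3 SD from buffer wells, up or down, though filed actives are nearly all decreases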
* = called active by the depositor; i = inactive; . = no result shown; ! = a repeat was not active.

SMILES | Kir21 block | H9c2 TAG inh | CHT PAM | CHT inh | CHT activ conf | HEK293 MP dye
CCOc1ccc(-c2cnc3n2CCC3)cc1 | -2.19 | 7.2 | i | i | 50.2* | -39.1*
CC1CCCC(C)N1C(=O)CN1c2cccc3cccc(c23)S1(=O)=O (configuration not stated) | . | 2.8 | . | . | . | .
COc1ccc(OC)c(CNC(=O)CCn2nc(C)c3c(C)n(-c4ccccc4)nc3c2=O)c1 | -0.82 | . | i | i | . | .
Nc1scn[n+]1Cc1cccc2cccnc12 | -0.1 | -6.4 | i | i | . | .
Cc1ccc(C2=NC(C(F)(F)F)(C(F)(F)F)c3c(n(-c4ccc(F)cc4)c(=O)[nH]c3=O)N2)cc1 | 0.58 | . | i | i | . | .
Cc1nc2c(C)cccc2c2c1COC2 | 0.75 | -1.1 | i | i | 55.3* | -59.5*
Cc1ccc(-c2nc(SCC(=O)Nc3cc(C)on3)c3c(=O)n(C)c(=O)n(C)c3n2)cc1 | 2.24 | -8.6 | i | i | . | .
Cc1cccc(Oc2nc(-c3ccncc3)nc3ccccc23)c1 | 0.13 | 8.3 | i | i | . | .
COc1ccc(Br)cc1CN1CCN(C(=O)c2cccc(F)c2)CC1 | -1.49 | . | i | i | . | .
C#CCOCCOCCOCCNc1nc(N2CCN(C(=O)[C@H](CCCCN)n3cc([C@@H](N)CC(C)C)nn3)CC2)nc(N2CCN(C(=O)[C@H](CCCCN)n3cc([C@@H](N)CC(C)C)nn3)CC2)n1 | -0.33 | -8.4 | i | i | 55.9* | -39.3*
O=C(NCCCn1ccnc1)c1cc(-c2ccncc2)nc2ccccc12 | -1.89 | 15.4 | 6.32* | i | 59.9* | -59.3*
Cc1nc2ccccc2c2oc(C(=O)N3CCC(N4CCCCC4)CC3)cc12 | . | 13.0 | 7.03* | i | 48.9* | -41.3*
O=C(NN1C(=O)/C(=C/c2ccc(O)cc2)SC1=S)c1ccccc1O | -0.96 | . | i | i | . | .
CCOC(=O)c1c(CN2CCCCC2)n(C)c2cc(Br)c(OC)cc12 | -0.37 | 27.0 | i | i | . | .
COc1ccc(N(CC(=O)N2CCCCC2)S(=O)(=O)c2ccccc2)c(OC)c1 | 0.25 | . | i | i | . | .
Cc1nnc2c(N3CCN(CCO)CC3)nc3ccccc3n12 | -0.11 | . | i | i | 52.1* | -50*
Cc1cccn2c(=O)c(C=C(C#N)C#N)c(N3CCN(C)CC3)nc12 | -0.88 | 11.0 | 8.46* | i | 56.2* | -65.3*
CCC[n+]1c(C)sc2c3c(ccc21)CCCC3 | -0.16 | 14.0 | 10.6* | i | 82.1* | -68.6*
Cc1ccc(-c2cn(-c3ccccc3)c3[n+]2CCCS3)cc1 | 1.89 | -22.7 | 6.64*! | i | 50.0* | -22.9*
CCCCCCCC[n+]1cccc(C(=O)N(CC)CC)c1 | 0.08 | . | i | i | . | .
Cc1ccc(CN=C2NC(=O)C(CC(=O)NCCc3ccccc3)S2)cc1 (configuration not stated) | -0.52 | -6.6 | i | i | . | .
C=CCOC(=O)C1=C[C@@H](c2ccc(Br)cc2)[C@H](CCCO)[C@@H](OCC)O1 | -1.75 | 12.5 | 6.75* | i | 24.9* | i
CC(=O)Nc1ccc(C(=O)Nc2ccc(S(=O)(=O)NCC3CCCO3)cc2)cc1 (configuration not stated) | -1.62 | . | i | i | . | .
COc1ccc(O)c(CN2CCCC(C(=O)Nc3cccc(-n4cccn4)c3)C2)c1 (configuration not stated) | -1.75 | 6.5 | i | i | . | .
O=S(=O)(NCc1c(Cl)cccc1Oc1ccccc1)c1ccc(F)cc1 | -0.48 | -16.0 | i | i | 0.8 | i
SMILES | Kir21 block | H9c2 TAG inh | CHT PAM | CHT inh | CHT activ conf | HEK293 MP dye
CCN(CC)CCNc1cc(C)nc2c1C(=O)C(=O)C=C2N1CCCCC1 | 3.85 | 81.9* | 7.33* | i | 64.5* | -66.1*
Cc1cccc(N2CCC(N=CN(C)C)=N2)c1 | 4.22 | . | i | i | . | .
CCOc1cc(C2C(C(=O)OC)=CN(Cc3ccc(Cl)cc3)C=C2C(=O)OC)ccc1O | -0.96 | . | i | i | 20.4* | i
COc1cc(NC(=O)c2c(-c3ccccc3Cl)noc2C)c2ncccc2c1 | 0.8 | -10.5 | 7.83* | i | 7.6 | i
CC1=C(C(=O)Nc2ccccc2)C(c2ccc(C)o2)n2c(s/c(=C\c3ccco3)c2=O)=N1 (configuration not stated) | 1.84 | 14.4 | . | . | . | .
OCCNc1nc(Nc2ccccc2)nc(Nc2ccccc2)n1 | 2.19 | 14.2 | i | i | . | .
C#Cc1ccc(CN2CCCC(C(=O)Nc3ccccc3Oc3cccnc3)C2)cc1 (configuration not stated) | -5.13* | . | i | i | 16.6* | i
CCN1/C(=C/c2ccc3ccccc3[n+]2CCCS(=O)(=O)[O-])C=Cc2cc(C)ccc21 | -0.06 | . | i | i | . | .
Cc1cc(OCCn2nc(C(=O)O)c3ccccc3c2=O)ccc1C(C)C | -0.28 | . | . | . | . | .
O=C(O)c1ccccc1C(c1ccc(O)cc1)c1ccc(O)cc1 | 0.54 | . | i | i | . | .
CS(=O)(=O)NCCNc1ncc(C(F)(F)F)cc1Cl | 0.03 | -10.7 | i | i | . | .
C(=N\Nc1ccccn1)/c1cccnc1 | 0.88 | . | i | i | 59.0* | -54.1*
O=C(N/N=C/c1cccs1)c1cc(-c2ccncc2)nc2ccccc12 | 1.7 | . | i | i | 43.7* | i
N=c1c2c(n(Cc3cccc(Cl)c3)c3c1CCC3)CCCC2 | -0.01 | . | 8.8* | i | 66.3* | -40.7*
CCN(CC)S(=O)(=O)c1cnccc1N1CCN(c2cccc(Cl)c2)CC1 | 2.54 | 6.5 | 9.33* | i | 12.8* | i
COc1cc(C(=O)N/N=C/c2ccsc2C)cc(OC)c1OC | 0.67 | 46.0 | i | i | 18.7* | i
O=C(NC(=S)Nc1cc([N+](=O)[O-])ccc1O)c1ccc2c(c1)OCO2 | 1.27 | 26.9 | i | i | . | .
Cc1ccc(/C=C2\SC(=S)N(NS(=O)(=O)c3ccc(C)cc3)C2=O)cc1 | 0.68 | . | i | i | . | .
CCN1CCN(c2c(Cl)cccc2NC(=O)c2ccco2)CC1 | -1.82 | 24.8 | 7.57* | i | 54.4* | -33.1*
